Compounds with a hit are over-represented: about 1.2% of the library has one in this group of screens.
RGS8-Gao – regulators of human RGS8-Galphao interaction; response (percent of control binding), % at 10 µM; actives 0.34% (n = 220,000); multiplexed bead flow cytometry, RGS8-Galphao binding; actives lie on both sides; P09471; AID 1423; in the data active means response below about 60% or above about 140%; inactive means in between;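 further: Galphao activated as the GDP aluminium fluoride complex binding bead-coupled RGS8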
Target sequence (P09471 whole entry, looked up): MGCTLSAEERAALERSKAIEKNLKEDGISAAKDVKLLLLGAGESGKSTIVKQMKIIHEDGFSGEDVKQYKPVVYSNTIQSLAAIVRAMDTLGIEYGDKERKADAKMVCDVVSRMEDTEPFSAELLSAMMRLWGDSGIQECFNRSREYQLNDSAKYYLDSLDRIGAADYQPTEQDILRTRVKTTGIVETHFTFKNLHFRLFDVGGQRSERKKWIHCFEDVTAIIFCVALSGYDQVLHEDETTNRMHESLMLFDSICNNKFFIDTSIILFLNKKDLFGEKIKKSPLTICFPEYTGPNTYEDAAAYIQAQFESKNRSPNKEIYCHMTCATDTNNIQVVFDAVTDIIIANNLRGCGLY
RGS4-Gao reg – human RGS4-Galphao interaction regulation; P09471; Multiplexed bead flow cytometry, RGS4-Galphao binding; actives lie on both sides; binding response (% of control), % at 10 µM; AID 1415; actives 0.33% (n = 220,000); in the data active means binding response below about 49% or above about 150%; inactive means in between;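 further: fluorescent Galphao activated with aluminum fluoride binding bead-coupled RGS4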
Avidin bead fluor – compound fluoresces at 488/530 nm on avidin beads; compound fluorescence 488/530 nm, flow cytometry; active compounds read high; fluorescence (KMESF) at 10 µM; actives 0.38% (n = 220,000); in the data active means fluorescence above about 47
RGS7-Gao – human RGS7-Galphao interaction regulation; AID 1439; P09471; Multiplexed bead flow cytometry, RGS7-Galphao binding; actives lie on both sides; binding response (% of control), % at 10 µM; actives 0.35% (n = 220,000); in the data active means binding response below about 49% or above about 150%; inconclusive means no clear call, values can overlap the other calls; inactive means in between;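 further: fluorescent Galphao held in activated GDP-AlF4 state binding bead-coupled RGS7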
RGS16-Gao HTS – regulators of human RGS16-Galphao interaction. O15492+P09471. bead-based flow cytometry RGS16-Galphao binding, fluorescence; actives lie on both sides. binding response (% of control), % at 10 µM. actives 0.38% (n = 220,000). AID 1441;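 further: Galphao activated by GDP with aluminum fluoride before binding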
GSH bead fluor – GSH bead compound fluorescence profile; GSH beads flow cytometry, compound fluorescence 488/530 nm; active compounds read high; fluorescence (KMESF) at 10 µM; actives 0.25% (n = 190,000); AID 1776; in the data active means fluorescence above about 89;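 further: glutathione beads carrying GST-tagged Bcl family fusion proteins plus one bare bead set; values are compound well signal with DMSO vehicle wells as background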
RGS-Gao – RGS4-Galphao interaction regulator (human) | shares compounds with RGS16-Gao HTS | multiplexed bead flow cytometry, RGS–Galpha-o binding | RGS4–Galpha-o binding response, % at 10 µM | actives 99% (n = 1,600) | AID 1504;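 further: fluorescently labeled Galpha-o bound to GDP with aluminium fluoride binding biotinylated RGS beads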
Avidin counter – counter-screen: compounds disrupting biotin binding to avidin beads. shares compounds with RGS16-Gao HTS. inhibition, % at 10 µM. streptavidin beads, fluorescein-biotin binding, flow cytometry. 1,700 tested, under 10 active;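 active means inhibition above 50%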;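 further: median green fluorescence of gated singlet beads compared with DMSO control wells; 0% = DMSO wells and 100% = complete loss of bead fluorescence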
RGS8-Gao confirm – RGS8-Galphao interaction regulation, single point confirmation. binding response (% of control), % at 10 µM. actives 3% (n = 1,700). bead-based flow cytometry RGS8-Galphao binding, fluorescence; actives lie on both sides. shares compounds with RGS16-Gao HTS; in the data active means binding response below about 72% or above about 130%; inactive means in between;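 further: Galphao activated as GDP AlF4 complex before binding bead RGS8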
RGS7-Gao confirm – RGS7-Galphao interaction regulation, single point confirmation | bead-based flow cytometry RGS7-Galphao binding; actives lie on both sides | actives 7.8% (n = 1,700) | shares compounds with RGS16-Gao HTS | response (percent of control binding), % at 10 µM; in the data active means response below about 75% or above about 130%; inactive means in between;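 further: fluorescent Galphao activated with GDP and aluminum fluoride binding bead-coupled RGS7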
RGS16-Gao conf – RGS16-Galphao interaction regulation, single point confirmation | shares compounds with RGS16-Gao HTS | bead-based flow cytometry, RGS16-Galphao binding; actives lie on both sides | response (% of control binding), % at 10 µM | actives 4% (n = 1,700) | AID 1838; in the data active means response below about 74% or above about 130%; inactive means in between;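 further: Galphao activated as the GDP aluminium fluoride complex binding bead-coupled RGS16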
RGS4-Gao single – RGS4-Galphao interaction regulation, single point confirmation; actives 4% (n = 1,700); RGS4-Galphao binding, multiplexed bead flow cytometry; actives lie on both sides; binding response (% of control), % at 10 µM; shares compounds with RGS16-Gao HTS; in the data active means binding response below about 74% or above about 130%; inactive means in between
RGS19-Gao single – confirmation of regulators of human RGS19-Galphao interaction. bead-based flow cytometry RGS19-Galphao binding; actives lie on both sides. AID 1841. response (percent of control binding), % at 10 µM. actives 5% (n = 1,700). shares compounds with RGS16-Gao HTS; in the data active means response below about 50% or above about 160%; inactive means in between;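 further: 100% = no compound control and 0% = blank background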
* hit, by the source's call; i = inactive; ? = inconclusive; nt = no result shown; [ ] = remark or other dose. Unless noted, how the calls were made is not given here.

SMILES | RGS8-Gao | RGS4-Gao reg | Avidin bead fluor | RGS7-Gao | RGS16-Gao HTS | GSH bead fluor | RGS-Gao | Avidin counter | RGS8-Gao confirm | RGS7-Gao confirm | RGS16-Gao conf | RGS4-Gao single | RGS19-Gao single
COc1ccc(C2=CC(=O)C=CC2=O)cc1 | 71.4 | 93.3 | 5 | ? | 67.0 | nt | nt | 0.6 | 53.0* | 80.5 | 14.6* | 97.0 | 31.6*
CC(=Nc1ccccc1)Nc1ccccc1 | 159.0*[activator] | 144.3 | 2 | 125.0 | nt | 38 | 144.3* | -1.0 | 101.2 | 100.1 | 102.8 | 104.6 | 123.0
Cc1c(NC(=O)CSc2nnc(COc3ccccc3)n2-c2ccccc2)c(=O)n(-c2ccccc2)n1C | 100.7 | 114.2 | 141* | 170.6*[activator] | 104.3 | 13 | 114.2* | nt | nt | nt | nt | nt | nt
CCn1c(Cc2ccccc2)nnc1SCC(=O)Nc1ccc2c(c1)OCO2 | 100.3 | 100.7 | 9 | 102.1 | 100.9 | 45 | nt | nt | nt | nt | nt | nt | nt
O=C(NC(=S)Nc1ccc(N2CCOCC2)cc1)c1ccc2c(c1)OCCO2 | 98.9 | 97.1 | 2 | 98.0 | 97.7 | 7 | nt | nt | nt | nt | nt | nt | nt
O=C(COc1ccc(/C=N/NC(=O)c2cc3ccccc3o2)cc1Cl)Nc1ccccc1 | 225.1*[activator] | 373.0*[activator] | 49* | 218.2*[activator] | i | 116* | nt | 0.3 | 100.5 | 95.9 | 99.6 | 90.7 | 165.5*[activator]
OCCC1CN(Cc2cccn2-c2nccs2)CCN1C1CCCCC1 (stereo unspecified) | 96.7 | 96.5 | 6 | 94.0 | 97.5 | 17 | nt | nt | nt | nt | nt | nt | nt
Cc1nc2ccccc2n1CCCOc1ccccc1 | 102.6 | 101.6 | 5 | 102.0 | 107.6 | 29 | nt | nt | nt | nt | nt | nt | nt
O=C1c2cccc3c(O)ccc(c23)C(=O)N1Cc1ccccc1 | 115.8 | 181.3*[activator] | 81* | 164.4*[activator] | 185.7*[activator] | 162* | nt | 2.4 | 126.5*[activator] | 264.1*[activator] | 202.8*[activator] | 203.9*[activator] | 218.6*[activator]
CN1CCN(c2nc3c(c(=O)n(C)c(=O)n3C)n2CC(=O)C23CC4CC(CC(C4)C2)C3)CC1 | 116.8 | 156.9*[activator] | 35 | 139.5 | 155.9 | 48 | nt | -1.6 | 101.4 | 99.2 | 101.4 | 101.3 | 95.5
C=C(C)c1cccc(C(C)(C)NC(=O)NCCCN2CCCC2=O)c1 | 104.0 | 106.1 | 16 | 110.0 | 108.8 | 22 | nt | nt | nt | nt | nt | nt | nt
CC(c1ccccc1C(O)(c1ccccc1)c1ccccc1)N(C)C (stereo unspecified) | 13.7* | 16.8* | -3 | 7.0* | -42.8 | 9 | nt | 1.0 | 104.4 | 107.1 | 108.4 | 106.7 | 90.8
COc1cc2[nH]c(=S)n(C3CCCC3)c(=O)c2cc1OC | 117.4 | 99.2 | 4 | 107.7 | 181.7*[activator] | 41 | 99.2* | 2.6 | 103.9 | 103.5 | 102.2 | 103.3 | 115.8
Cc1cc(Cl)ccc1N=c1ssnc1Cl | 77.3 | 83.4 | 8 | 106.5 | 18.9* | 7 | 83.4* | -0.6 | 87.3 | 92.6 | 78.2 | 96.5 | 54.8
CC(C)(O)C1=NOC(c2ccccc2)C1 (stereo unspecified) | 98.5 | 132.9 | 200* | 337.9*[activator] | 114.3 | 25 | 132.9* | -0.4 | 103.4 | 101.8 | 101.6 | 102.7 | 108.7
